Screening data (PubChem)
A selection: hits, their analogues and other compounds. The true share with any hit is near 2.9%.
pPAFAH inh = pPAFAH (human) enzyme inhibition. Q13093. recombinant pPAFAH, FP-rhodamine probe fluorescence polarization. inhibition, % at 3.39 µM. actives 1.5% (n = 330,000). AID 463082;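 active = inhibition above the mean inhibition across the screen plus 3 SD, cut at about 25% in these data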;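 also: inhibitors block binding of the rhodamine activity-based probe so polarization drops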
PAFAH1B3 inh = inhibitors of human PAFAH1B3; Q15102; recombinant PAFAH1B3, FP-rhodamine probe, fluorescence polarization; actives 0.28% (n = 340,000); AID 492972; inhibition, % at 3.39 µM;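 active = inhibition above the screen-wide average of all tested compounds plus 3 SD, cut at about 25% in these data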
Target sequence (Q15102 whole entry, looked up): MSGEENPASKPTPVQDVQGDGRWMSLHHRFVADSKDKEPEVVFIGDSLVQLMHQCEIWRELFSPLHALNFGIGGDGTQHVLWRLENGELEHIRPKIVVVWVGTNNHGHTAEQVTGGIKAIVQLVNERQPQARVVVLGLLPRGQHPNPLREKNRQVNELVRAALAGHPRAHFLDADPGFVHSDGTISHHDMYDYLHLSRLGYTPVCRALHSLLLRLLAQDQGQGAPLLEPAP
PAFAH1B2 FP inh = blocks human PAF acetylhydrolase 1b catalytic subunit 2. P68402. recombinant PAFAH1B2, FP-rhodamine activity probe, fluorescence polarization. inhibition, % at 3.39 µM. actives 1.2% (n = 340,000). AID 492953;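 active = inhibition above the mean of all tested compounds plus 3 SD, cut at about 24% in these data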
PAFAH2 FP inh = PAFAH2 (human) inhibition. Q99487. recombinant PAFAH2, FP-rhodamine activity probe, fluorescence polarization. inhibition, % at 3.39 µM. actives 0.99% (n = 340,000);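 active = inhibition above the mean over all tested compounds plus 3 SD, cut at about 30% in these data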;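 also: inhibitors block probe labeling of enzyme so polarization drops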
EBNA-1 inhibitor = blocks EBNA-1 binding to DNA; EBNA-1 DNA binding, fluorescence polarization; inhibition, % at 14.8 µM; actives 0.34% (n = 300,000); AID 1950; in the data active = inhibition above about 28%
ZTA counter = ZTA (EBV) inhibition in EBNA-1 counter-screen | P03206 | ZTA-DNA binding, fluorescence polarization | inhibition, % at 11 µM | actives 0.15% (n = 320,000); in the data active = inhibition above about 33%
Target sequence (P03206 whole entry, looked up): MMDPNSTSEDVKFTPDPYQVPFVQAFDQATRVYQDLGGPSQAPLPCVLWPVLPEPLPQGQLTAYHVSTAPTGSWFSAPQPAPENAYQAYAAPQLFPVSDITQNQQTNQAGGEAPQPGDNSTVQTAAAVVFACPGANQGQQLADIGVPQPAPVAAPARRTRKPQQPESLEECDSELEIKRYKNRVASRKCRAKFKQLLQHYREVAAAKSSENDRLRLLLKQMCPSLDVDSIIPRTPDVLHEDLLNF
Of the large screens only hits and unclear results are named; the others gave an inactive call.

CCN(CC)S(=O)(=O)c1cc(NC(=O)C2CSC3(C)CCC(=O)N23)ccc1C (configuration not stated)	none (no result: EBNA-1 inhibitor)
CCC(C)C(NC(=O)OCc1ccccc1)C(=O)OCN1C(=O)c2ccccc2C1=O (configuration not stated)	pPAFAH inh 33
O=C(O)CN1C(=O)/C(=C\c2cccc(OCc3ccccc3)c2)SC1=S	none
Cc1nnc(NC(=O)c2cc(-c3ccco3)nc3ccccc23)s1	pPAFAH inh 27
COc1ccc(S(=O)(=O)NNC(=O)Nc2ccc(F)cc2)cc1	none (no result: PAFAH1B3 inh, PAFAH1B2 FP inh, PAFAH2 FP inh)
CCCCN(CCCNC(=O)C1CCN(S(=O)(=O)N2CCOCC2)CC1)c1ccccc1	pPAFAH inh 28
O=C1C(Nc2cccc(O)c2)=C(N2CCCCC2)C(=O)c2ccccc21	PAFAH1B3 inh 65.8, PAFAH1B2 FP inh 25.4, PAFAH2 FP inh 60.3
COc1cccc(CN(C)C(=O)C(Cc2ccccc2)NC(=O)c2ccccc2)c1OC (configuration not stated)	none
O=C(N/N=C/c1ccc(F)cc1)c1cc(-c2ccco2)nc2ccccc12	pPAFAH inh 30
CC(=O)NCCCC(=O)NN1C(=S)N(Cc2ccccc2)C(=O)C1CC(=O)Nc1cccc(C)c1 (configuration not stated)	none
O=C(c1ccc(CS(=O)c2ccc(F)cc2)o1)N1CCN(C2CCCCC2)CC1 (configuration not stated)	none
O=[N+]([O-])c1cc(-c2csc(NCCc3nc4cc(C(F)(F)F)ccc4n3CCCO)n2)ccc1Cl	PAFAH1B2 FP inh 32
CC(C)(C)OC(=O)NCCCC1=CC2=CC(=O)C(C)(OC(=O)C3CCCC3)C(=O)C2=CO1 (configuration not stated)	pPAFAH inh 41 (no result: PAFAH1B3 inh, PAFAH1B2 FP inh, PAFAH2 FP inh)
NC(=O)C1CCN(c2nc(-c3cccc(Cl)c3)cs2)CC1	pPAFAH inh 32.8 (no result: EBNA-1 inhibitor, ZTA counter)
CCSc1nnc(NC(=O)C2Cc3ccccc3CN2S(=O)(=O)CC)s1 (configuration not stated)	none
CC1(O)C(=O)C=C2C=C(c3ccsc3)OC=C2C1=O (configuration not stated)	pPAFAH inh 42 (no result: PAFAH1B3 inh, PAFAH1B2 FP inh, PAFAH2 FP inh)
C#CCOCCOCCOCCNc1nc(N2CCN(C(=O)CCCCCCCCCCNC(=O)[C@H](CO)n3cc(CCCSC)nn3)CC2)nc(N2CCN(C(=O)CCCCCCCCCCNC(=O)[C@H](CCCCN)n3cc(C[C@@H](C)CC)nn3)CC2)n1	none (no result: PAFAH1B3 inh, PAFAH1B2 FP inh, PAFAH2 FP inh)
CCOC(=O)c1cc(CC)sc1NC(=O)C1CC(=O)NN1Cc1ccccc1 (configuration not stated)	pPAFAH inh 32
O=C(O)CCCN1C(=O)/C(=C\c2ccc(-c3nc4ccccc4s3)o2)SC1=S	pPAFAH inh 30.5, PAFAH2 FP inh 40.5
CSCCC(NS(=O)(=O)c1ccc(Cl)cc1)C(=O)OCC(=O)N(C(C)C)C(C)C (configuration not stated)	none
COc1ccc(N(CC(=O)NCCSc2ccccn2)S(=O)(=O)c2ccccc2)c(OC)c1	none
CCC1(C)Cc2ccccc2-c2nc(NCCO)[nH]c(=O)c21 (configuration not stated)	none
CC(C)CNC(=O)COC(=O)CNC(=O)c1cc(Cl)cc([N+](=O)[O-])c1	none
Cc1ccc(S(=O)(=O)N2[C@@H](c3ccc(C(C)(C)C)cc3)C(C(=O)O)=CC[C@H]2c2ccc(Cl)c(Cl)c2)cc1	PAFAH1B2 FP inh 76 (no result: EBNA-1 inhibitor, ZTA counter)
CSCCC(NS(=O)(=O)c1c(Cl)cccc1Cl)C(=O)O (configuration not stated)	none
Cc1sc(-n2c(C)cc(/C=C3\SC(=S)NC3=O)c2C)c(C#N)c1C	pPAFAH inh 31.1
N/C(=N\c1nc2ccccc2o1)NC(=O)c1ccccc1Br	none
O=C(O)Cc1sc(N/N=C\c2ccncc2)nc1-c1ccccc1	pPAFAH inh 25
Cc1[nH]c2ccc(C(=O)OC(C)C(=O)N(C)C3CCCCC3)cc2c1C (configuration not stated)	none (no result: pPAFAH inh, EBNA-1 inhibitor, ZTA counter)
CCCC(=O)NC(c1ccc2c(c1)OCO2)c1cc(Cl)c2cccnc2c1O (configuration not stated)	pPAFAH inh 32
COCCn1c(N)c(S(=O)(=O)c2cccs2)c2nc3ccccc3nc21	PAFAH1B3 inh 48, PAFAH1B2 FP inh 25
O=C1NN(c2ccc(Cl)c(Cl)c2)C(=O)/C1=C/c1ccc(-c2ccccc2C(=O)O)o1	PAFAH1B2 FP inh 26, PAFAH2 FP inh 30 (no result: pPAFAH inh, EBNA-1 inhibitor, ZTA counter)
Cc1cccc(N2CCN(C(=O)N3CCOCC3)CC2)c1C	none
Cn1c(=O)[nH]c(=O)c2c1nc(N1CCCCCC1)n2CCOc1ccccc1	none
COc1ccc(-c2ccc3c(N)c(C(=O)c4cccc(OC)c4)sc3n2)cc1	pPAFAH inh 34
CCOC(=O)C1=C(C)NC(C)=C(C(=O)OCC)C1C(=O)OCC(=O)NC(C)c1ccccc1 (configuration not stated)	none (no result: pPAFAH inh, EBNA-1 inhibitor, ZTA counter)
O=c1[nH]cnc2c1c(-c1ccccc1)cn2-c1cccc(Cl)c1	pPAFAH inh 34
COc1ccc(-c2nnc(SCc3nc4ccccc4c(=O)[nH]3)o2)cc1	none
CS(=O)(=O)N(Cc1ccc(C(=O)NC2CCCC2)cc1)c1ccccc1	none
Cc1cccc(-n2ccc(=O)c(C(=O)Nc3ccc(S(=O)(=O)Nc4nccs4)cc3)n2)c1	none
CC1(OC(=O)CCc2ccccc2)C(=O)C=C2C=C(C3CC3)OC=C2C1=O (configuration not stated)	pPAFAH inh 33 (no result: PAFAH1B3 inh, PAFAH1B2 FP inh, PAFAH2 FP inh)
Cc1ccc(C)[n+](CC(=O)c2ccc(-c3ccccc3)cc2)c1	none
C#CCN1C(=O)S/C(=C\c2ccc(-c3ccc(C(=O)O)cc3C)o2)C1=O	pPAFAH inh 31
COc1cccc(OC)c1C(=O)OCC(=O)NCc1ccco1	none (no result: EBNA-1 inhibitor)
N#Cc1c(N)nc2c(c1N)CC(=O)N2c1ccc(Cl)cc1	PAFAH1B2 FP inh 24
CCOc1ccc(OCCC(=O)OCC(=O)NC2CCCC2)cc1	pPAFAH inh 30 (no result: EBNA-1 inhibitor)
COc1cc(C(=O)O[C@H]2CC(C)=CC[C@@]3(C)CC[C@@](O)(C(C)C)[C@H]23)ccc1O	PAFAH1B2 FP inh 34.1
O=C(Nc1nc2ccc(S(=O)(=O)N3CCCCC3)cc2s1)c1cccnc1	none
COc1ccc(F)cc1S(=O)(=O)NCC1CCCO1 (configuration not stated)	none
O=C(c1ccc(S(=O)(=O)N2CCOCC2)cc1)N(c1cccc(Cl)c1)C1C=CS(=O)(=O)C1 (configuration not stated)	none
O=C1OC[C@@H]2CCCN2C(=O)[C@H](CC(=O)N(CCO)Cc2ccccc2)C/C=C\C[C@H]1Cc1ccc(F)cc1	PAFAH1B2 FP inh 33 (no result: EBNA-1 inhibitor, ZTA counter)
Cc1ccccc1OCCC(=O)OCC(=O)NNC(=O)c1cccs1	pPAFAH inh 25 (no result: EBNA-1 inhibitor)
O=C1C(Nc2ccccc2)=C(N2CCCCC2)C(=O)c2ccccc21	PAFAH1B3 inh 59.6, PAFAH2 FP inh 36.8
CCOC(=O)c1sc(N(Cc2ccccc2)C(=O)COC(=O)c2ccc(O)cc2)nc1C	none
O=C1SC(SCc2ccccc2Cl)=N/C1=C\c1ccc(C(=O)O)cc1	PAFAH1B2 FP inh 28, PAFAH2 FP inh 62
CCCOc1ccc(C(=O)N/N=C/c2c[nH]c3ccc(Br)cc23)cc1	pPAFAH inh 27
O=C(COC(=O)/C=C/c1ccc(C(F)(F)F)cc1)NC1CCS(=O)(=O)C1 (configuration not stated)	none
CCOc1ncccc1C(=O)OCC(=O)NCc1ccc2c(c1)OCO2	none
CCOc1ccc(C(=O)NCC(=O)NNC(=O)CN(C)S(=O)(=O)c2ccc(Cl)cc2)cc1OCC	none (no result: pPAFAH inh, EBNA-1 inhibitor, ZTA counter)
O=C(COC(=O)c1c[nH]c2ccccc12)NC1CCCCC1	pPAFAH inh 28, PAFAH2 FP inh 83 (no result: EBNA-1 inhibitor)
O=C1c2cccc3cccc(c23)C(=O)N1CC1CCN(S(=O)(=O)c2ccccc2)CC1	none (no result: pPAFAH inh, EBNA-1 inhibitor, ZTA counter)
Cc1ccc(SCCc2ccc(C)nc2)cc1	PAFAH1B2 FP inh 28.0
Cc1ccc(CN2CC(C(=O)Nc3nnc(SCc4c(Cl)cccc4Cl)s3)CC2=O)cc1 (configuration not stated)	none
